Results taken from PubChem BioAssay (NCATS).
Records with an inconclusive call do not appear. Active and inactive are the calls of the source. The call rests on the fitted dose curve; in most records, active means well fitted curve in the direction sought with a large enough effect; inconclusive means small, poorly fitted or top-dose-only effect, or another doubt; inactive means no such curve, though single readings can be large; an effect the other way counts as inactive or inconclusive.

How the values were obtained:
[1] = Quantitative High-Throughput drug screen in 47 multiple myeloma cell lines against the NCATS MIPE library collection: JIM3_ECACC cell viability assay (AID 1918963; further: nearly all actives have a fitted effect of over 35% in size)
Outline: (§1)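 Myeloma cell lines, 500 cells per well, exposed to MIPE 4.0 library compounds for 48 h at 37C, 5% CO2. Viability from ATP by CellTiter-Glo luminescence; normalised to DMSO (100%) and media-only (0%) wells.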

[2] = Quantitative High-Throughput drug screen in 47 multiple myeloma cell lines against the NCATS MIPE library collection: INA6_PLB cell viability assay (AID 1918965; further: nearly all actives have a fitted effect of over 55% in size)
Outline: as §1

[3] = Quantitative High-Throughput drug screen in 47 multiple myeloma cell lines against the NCATS MIPE library collection: JJN3_DSMZ cell viability assay (AID 1918966; further: nearly all actives have a fitted effect of over 50% in size)
Outline: (§2)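 Approved and investigational drugs from MIPE 4.0 were added by pin tool to 500 cells per well. After 48 hours at 37C, ATP-based CellTiter-Glo luminescence indicated remaining viability.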

[4] = Quantitative High-Throughput drug screen in 47 multiple myeloma cell lines against the NCATS MIPE library collection: H1112_PLB cell viability assay (AID 1918967; further: nearly all actives have a fitted effect of over 30% in size)
Outline: as §2

[5] = Quantitative High-Throughput drug screen in 47 multiple myeloma cell lines against the NCATS MIPE library collection: Karpas25_ECACC cell viability assay (AID 1918968; further: nearly all actives have a fitted effect of over 35% in size)
Outline: as §2

[6] = Quantitative High-Throughput drug screen in 47 multiple myeloma cell lines against the NCATS MIPE library collection: KMS27_JCRB cell viability assay (AID 1918970); further: nearly all actives have a fitted effect of over 30% in size
Outline: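 ATP-based viability (CellTiter-Glo luminescence) is measured in cells treated 48 h with approved and investigational drugs at 37 °C. Controls are DMSO-only wells for full viability and media-only wells for none.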

[7] = Quantitative High-Throughput drug screen in 47 multiple myeloma cell lines against the NCATS MIPE library collection: KMS12BM_JCRB cell viability assay (AID 1918971); further: nearly all actives have a fitted effect of over 35% in size
Outline: (§3)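 We plated 500 myeloma cells per well, pinned in MIPE 4.0 compounds, and incubated for 48 hours at 37C. ATP was then quantified with CellTiter-Glo, with DMSO and media-only wells defining 100% and 0%.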

[8] = Quantitative High-Throughput drug screen in 47 multiple myeloma cell lines against the NCATS MIPE library collection: KMS12PE_JCRB cell viability assay (AID 1918972); further: nearly all actives have a fitted effect of over 30% in size
Outline: as §1

[9] = Quantitative High-Throughput drug screen in 47 multiple myeloma cell lines against the NCATS MIPE library collection: KMS20_JCRB cell viability assay (AID 1918973); further: nearly all actives have a fitted effect of over 45% in size
Outline: as §2

[10] = Quantitative High-Throughput drug screen in 47 multiple myeloma cell lines against the NCATS MIPE library collection: KMS26_JCRB cell viability assay (AID 1918975); further: nearly all actives have a fitted effect of over 45% in size
Outline: as §3

[11] = Quantitative High-Throughput drug screen in 47 multiple myeloma cell lines against the NCATS MIPE library collection: MMM1_PLB cell viability assay (AID 1918976); further: nearly all actives have a fitted effect of over 35% in size
Outline: (§4)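 500 cells/well per myeloma line exposed to pinned MIPE 4.0 compounds for 48 h at 37 °C, 5% CO2. Viability read as ATP by CellTiter-Glo luminescence, normalised to DMSO-only (100%) and media-only (0%) wells.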

[12] = Quantitative High-Throughput drug screen in 47 multiple myeloma cell lines against the NCATS MIPE library collection: MOLP8_DSMZ cell viability assay (AID 1918977); further: nearly all actives have a fitted effect of over 45% in size
Outline: as §4

[13] = Quantitative High-Throughput drug screen in 47 multiple myeloma cell lines against the NCATS MIPE library collection: NCIH929_DSMZ cell viability assay (AID 1918978); further: nearly all actives have a fitted effect of over 35% in size
Outline: as §4

[14] = Quantitative High-Throughput drug screen in 47 multiple myeloma cell lines against the NCATS MIPE library collection: OCIMY1_PLB cell viability assay (AID 1918979); further: nearly all actives have a fitted effect of over 35% in size
Outline: as §4

[15] = Quantitative High-Throughput drug screen in 47 multiple myeloma cell lines against the NCATS MIPE library collection: MM1S_ATCC cell viability assay (AID 1918980); further: nearly all actives have a fitted effect of over 45% in size
Outline: as §4

[16] = Quantitative High-Throughput drug screen in 47 multiple myeloma cell lines against the NCATS MIPE library collection: MM1R_ATCC cell viability assay (AID 1918981); further: nearly all actives have a fitted effect of over 35% in size
Outline: as §4

[17] = Quantitative High-Throughput drug screen in 47 multiple myeloma cell lines against the NCATS MIPE library collection: KMS28PE_JCRB cell viability assay (AID 1918983); further: nearly all actives have a fitted effect of over 35% in size
Outline: as §4

[18] = Quantitative High-Throughput drug screen in 47 multiple myeloma cell lines against the NCATS MIPE library collection: LP1_DSMZ cell viability assay (AID 1918982); further: nearly all actives have a fitted effect of over 35% in size
Outline: as §4

[19] = Quantitative High-Throughput drug screen in 47 multiple myeloma cell lines against the NCATS MIPE library collection: KMS21BM_JCRB cell viability assay (AID 1918974); conditions: ATP luminescence, 48 h; viability: at 45.8 µM (top of the series) unless noted
Outline: as §2

Measured: Potency
Potency means the concentration at half of the fitted maximal effect.

COC(=O)Nc1ccc(-c2nc(N3CCOCC3)c3cnn(C4CCN(Cc5cccnc5)CC4)c3n2)cc1
active: [1] 1.18 µM | [2] 46.9 nM | [3] 0.743 µM | [4] 26.4 µM | [5] 118 nM | [7] 1.05 µM | [9] 1 nM | [10] 2.96 µM | [11] 0.0833 µM | [12] 0.059 µM | [13] 74.3 nM | [14] 4.69 µM | [15] 0.118 µM | [16] 1.48 µM
inactive: [6] | [8]

c1ccc2c(CCNc3ccc(Nc4ccncc4)cc3)c[nH]c2c1
active: [1] 16.6 µM | [2] 23500 nM | [3] 20.9 µM | [4] 18.7 µM | [5] 20900 nM | [6] 4.18 µM | [7] 13.2 µM | [8] 5.26 µM | [9] 10500 nM | [11] 13.2 µM | [13] 20900 nM | [15] 2.96 µM | [16] 3.32 µM | [17] 18.7 µM

c1cc(-c2cnn3cc(-c4ccc(OCCN5CCCCC5)cc4)cnc23)ccn1
inactive: [6] | [8]
active: [1] 3.72 µM | [2] 1870 nM | [3] 8.33 µM | [4] 2.96 µM | [5] 2960 nM | [7] 16.6 µM | [9] 2350 nM | [10] 16.6 µM | [11] 16.6 µM | [12] 10.5 µM | [13] 2350 nM | [15] 16.6 µM | [16] 18.7 µM | [18] 13.2 µM | [17] 11.8 µM

C=CC(=O)Nc1cccc(Oc2nc(Nc3ccc(N4CCN(C)CC4)cc3)ncc2Cl)c1
active: [1] 5.9 µM | [2] 2960 nM | [3] 18.7 µM | [4] 5.9 µM | [5] 3720 nM | [6] 4.69 µM | [8] 1.87 µM | [9] 1870 nM | [10] 26.4 µM | [11] 23.5 µM | [13] 3720 nM | [14] 16.6 µM | [15] 18.7 µM | [16] 14.8 µM | [18] 16.6 µM | [17] 18.7 µM

O=C(O)C1(Cc2cccc(Nc3nccs3)n2)CCC(Oc2cccc(Cl)c2F)CC1 (stereo not given)
inactive: [3] | [4] | [13] | [14]
active: [1] 0.935 µM | [2] 235 nM | [7] 1.32 µM | [19] 23.5 nM | [15] 0.332 µM | [16] 0.469 µM

CNC(=O)c1c(F)cccc1Nc1nc(Nc2cc3c(cc2OC)CCN3C(=O)CN(C)C)nc2[nH]ccc12
inactive: [6]
active: [1] 0.105 µM | [2] 5900 nM | [3] 6.62 µM | [4] 1.87 µM | [5] 93.5 nM | [7] 14.8 µM | [9] 118 nM | [10] 0.264 µM | [11] 0.0469 µM | [12] 7.43 µM | [13] 83.3 nM | [14] 0.372 µM | [16] 0.0935 µM | [18] 16.6 µM | [17] 0.132 µM

C[C@@]12O[C@@H](C[C@]1(O)CO)n1c3ccccc3c3c4c(c5c6ccccc6n2c5c31)CNC4=O
active: [1] 0.526 µM | [2] 74.3 nM | [3] 0.418 µM | [4] 1.48 µM | [5] 296 nM | [7] 1.48 µM | [9] 148 nM | [11] 3.32 µM | [12] 0.209 µM | [13] 469 nM | [14] 2.35 µM | [15] 1.05 µM | [16] 0.833 µM | [18] 5.26 µM | [17] 2.09 µM

CC(C)(C)OC(=O)Nc1ccc(-c2cc(C(=O)NCCCCCCC(=O)NO)no2)cc1
active: [1] 3.72 µM | [2] 469 nM | [3] 2.35 µM | [4] 3.72 µM | [5] 935 nM | [7] 1.66 µM | [8] 0.935 µM | [9] 2640 nM | [19] 935 nM | [10] 3.72 µM | [13] 1660 nM | [15] 2.35 µM | [16] 1.87 µM

C[C@@H]1CN(CC(=O)Nc2ccc3c(c2)Cc2cccc(-c4cc(=O)cc(N5CCOCC5)o4)c2S3)C[C@H](C)O1
active: [1] 13.2 µM | [2] 11800 nM | [3] 13.2 µM | [5] 4180 nM | [6] 18.7 µM | [7] 20.9 µM | [10] 20.9 µM | [13] 5900 nM | [15] 18.7 µM | [16] 16.6 µM | [17] 9.35 µM

Cc1nc(Nc2n[nH]c3c2CN(C(=O)N[C@H](CN(C)C)c2ccccc2)C3(C)C)c2sccc2n1
active: [1] 0.0469 µM | [2] 5.9 nM | [3] 4.18 µM | [4] 1.66 µM | [5] 526 nM | [7] 0.743 µM | [9] 105 nM | [11] 4.69 µM | [13] 148 nM | [14] 16.6 µM | [15] 2.64 µM | [16] 1.05 µM | [18] 0.0079 µM | [17] 0.418 µM

O=C(C=Cc1cccnc1)NCCCCC1CCN(C(=O)c2ccccc2)CC1
inactive: [12]
active: [1] 0.001 µM | [2] 1 nM | [3] 0.0209 µM | [4] 0.0132 µM | [5] 5.9 nM | [6] 0.0132 µM | [7] 0.0209 µM | [19] 16.6 nM | [10] 0.0053 µM | [13] 13.2 nM | [15] 0.0296 µM | [17] 0.132 µM
